PubChem BioAssay AID521 (Sanford-Burnham Center for Chemical Genomics, 2006)
“And” between values parts separate entries of the source, which are not always exact repeats. Identical values can stand only once. In all, about 110,000 compounds went through this assay and about 730 (0.66%) were called active. The list comes from a sample in which actives are over-represented; it also holds similar structures and randomly drawn compounds. Values without a mark were called inactive. Rule as the data show it: active = inhibition above about 50%; inconclusive = no clear call, values can overlap the other calls; inactive = below that.

Each molecule was assayed against Tyrosine-protein phosphatase non-receptor type 7 (Homo sapiens) (UniProt P35236) (assay: HePTP tyrosine phosphatase activity blockers – biochemical, absorbance, leukemia target, primary screen (AID 521;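 also: plate controls were vehicle for no effect and reference inhibitor for full effect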)). Conditions: recombinant HePTP phosphatase activity, OD absorbance; at 20 µM; stronger effect = higher value.
Chain of Tyrosine-protein phosphatase non-receptor type 7 (Homo sapiens) (P35236 whole entry, looked up): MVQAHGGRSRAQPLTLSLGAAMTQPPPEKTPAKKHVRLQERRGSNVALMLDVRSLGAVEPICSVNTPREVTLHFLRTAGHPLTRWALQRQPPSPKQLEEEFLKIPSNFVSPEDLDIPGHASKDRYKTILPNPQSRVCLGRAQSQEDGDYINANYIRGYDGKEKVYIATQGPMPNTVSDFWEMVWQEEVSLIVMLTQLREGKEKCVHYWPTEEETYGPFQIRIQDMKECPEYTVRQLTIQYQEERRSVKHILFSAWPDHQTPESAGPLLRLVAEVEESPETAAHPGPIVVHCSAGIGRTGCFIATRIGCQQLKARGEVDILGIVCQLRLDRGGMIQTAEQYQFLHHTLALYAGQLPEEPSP
Molecule `O=C1c2ccc3c4c(ccc(c24)C(=O)N1CCOc1ccccc1)CC3` has an inhibition of 3.5%. `OCCNCC(O)Cn1c2ccc(I)cc2c2cc(I)ccc21` (stereo not given) was tested, and the inhibition was -15.3%. Work on `Cc1cc(NC(=O)C2CC3CCC2C3)no1` (stereo not given) yielded an inhibition of -16.7%. Work on `CC(C)c1ccc(C=NCCCO)cc1` yielded an inhibition of -12.6%. In the case of `CC(=O)n1nc(C)c2c1C[C@@H]1[C@H]2C1(C)C`, the inhibition is reported as 2.1%. Work on `CCOCC(=O)Nc1sc2c(c1C(=O)OCC)CCCC2` yielded an inhibition of 3.2%. `CC1(C)c2ccccc2N(CCO)C12C=Cc1cc([N+](=O)[O-])ccc1O2` (stereo not given) showed an inhibition of 0.7%. `O=C(Nc1cccc(O)c1)c1cc2nc(-c3ccc(F)cc3)cc(C(F)(F)F)n2n1` showed an inhibition of 4.4%. `CCc1ccc2oc(-c3ccc(C)c(NC(=O)c4cc(OC)cc(OC)c4)c3)nc2c1` gave an inhibition of -3.6%. In the case of `O=C(O)c1cc(-c2ccc(C=C3C(=O)c4ccccc4C3=O)o2)ccc1O`, the inhibition is reported as 102% (active). For `Cc1ccc(-c2ccc(/C=C3\Sc4ccccc4C3=O)o2)c([N+](=O)[O-])c1`, the inhibition was -1.6%. Molecule `CCCOc1ccccc1N/C(=N/S(=O)(=O)c1ccc(C)cc1)Nc1nc(C)cc(C)n1` has an inhibition of -1.6%. In the case of `Cc1cccc(NC(=O)COc2cc(C)c(Cl)c(C)c2)c1C`, the inhibition is reported as 2%. `COc1ccc(C(=O)ON=C2c3ccccc3-c3ccccc32)cc1OC` was tested, and the inhibition was 62.3% (active). Molecule `O=C(NCc1ccco1)Nc1ccncc1` has an inhibition of -1.8%. `COc1cc(/C=C2\C(=O)NC(=S)N(c3cccc(Br)c3)C2=O)c([N+](=O)[O-])cc1OC` was tested, and the inhibition was 102% (active). With `O=C(Cc1ccc(Cl)cc1)Nc1ccc(Cl)cc1C(=O)O` the inhibition was 1.2%. Molecule `NC(=S)N/N=C(/Cc1ccccc1)c1ccc(-c2ccccc2)cc1` has an inhibition of 6.5%. With `Cc1ccc(N2NC(=O)/C(=C/c3ccc(O)c(O)c3)C2=O)cc1C` the inhibition was -5.6%. In the case of `CC(C)(O)C#Cc1ccc(C2C3=C(CC(C)(C)CC3=O)OC3=C2C(=O)CC(C)(C)C3)cc1`, the inhibition is reported as 1.5%. For `CCOC(=O)c1c(NC(=O)C2CC2c2ccccc2)sc2c1CCC2` (stereo not given), the inhibition was 77.8% (active). `N/C(=C\C(=O)/C=C\c1ccccc1)C(Cl)(Cl)Cl` was tested, and the inhibition was -0.8%. Molecule `CN(C)c1ccc(C2/C(=C(\O)c3ccccc3)C(=O)C(=O)N2CCCC(=O)O)cc1` (stereo not given) has an inhibition of 3.2%. Work on `CCOc1ccc(C(=O)Nc2ccc(I)cc2Cl)cc1[N+](=O)[O-]` yielded an inhibition of 3.7%. Work on `Cc1ccc(/C=N/NC(=O)C2CC(=O)N(c3ccc(Cl)cc3)C2)cc1` (stereo not given) yielded an inhibition of 4.9%. `Cc1cc(C)cc(NC(=O)CN2C(=O)c3ccccc3C2=O)c1` gave an inhibition of 4.6%. `COCCNC(=O)/C(=C/c1ccc(-c2cc(Cl)ccc2Cl)o1)NC(=O)c1ccc(C)cc1` showed an inhibition of 5.9%. With `Cc1oc2ccc(OCC(=O)c3ccccc3)cc2c1C(=O)O` the inhibition was 6.3%. For `N#CC1=C(N)n2c(s/c(=C\c3ccc4c(c3)OCO4)c2=O)=C(C#N)C1c1ccc2c(c1)OCO2` (stereo not given), the inhibition was 86.3% (active). Molecule `CCOc1ccc2cc(S(=O)(=O)NCC3CCCO3)ccc2c1` (stereo not given) has an inhibition of 0.1%. `O=C(N=Nc1c(O)[nH]c2ccc([N+](=O)[O-])cc12)c1cccc(Br)c1` was tested, and the inhibition was 56.4% (active). `CCOC(=O)C1=C(C)N=c2s/c(=C\c3ccc4c(c3)OCO4)c(=O)n2C1c1ccc(C)cc1` (stereo not given) gave an inhibition of 1.8%. Molecule `CCOC(=O)c1c(N)sc(C)c1CC` has an inhibition of -13.6%. For `CCN(C(=S)NC(=O)c1cccnc1)c1ccccc1`, the inhibition was 3.3%. In the case of `Cc1ccc(-c2cc(C(=O)N3CCCCCC3)c3ccccc3n2)o1`, the inhibition is reported as 78.1% (active). With `CCOc1cc(C(=O)Nc2ncccn2)cc(OCC)c1OCC` the inhibition was -0.3% and 8.9%. `O=C(COc1ccc2ccccc2c1Br)c1ccc(Br)cc1` showed an inhibition of 3%. For `CCc1ccc(N2C(=O)NC(=O)/C(=C\c3cc(Cl)c(O)c(Cl)c3)C2=O)cc1`, the inhibition was 2.7%. `Cc1ccc(OCC(=O)NCc2ccc(F)cc2)c(Br)c1` gave an inhibition of 0%. Molecule `COc1ccc(-c2nnc(SCC(=O)NN)n2-c2ccccc2)cc1` has an inhibition of -0.1%. Molecule `COc1cccc(/C=C(/C#N)C(=O)Nc2ccc(F)cc2)c1O` has an inhibition of 9.6%. Work on `COC(=O)c1cc(S(=O)(=O)N2CCOCC2)ccc1Cl` yielded an inhibition of -0.5%. `O=C1/C(=C/c2ccc(-c3ccc(Cl)cc3C(=O)O)o2)Sc2ccccc21` was tested, and the inhibition was 99% (active). For `COc1ccc(-c2nc(-c3ccccc3)no2)c(OC)c1`, the inhibition was 16.7%. `COc1ccc(C=Nc2ccc(Sc3ccc([N+](=O)[O-])cc3)cc2)cc1OC` was tested, and the inhibition was -1.2%. `COc1ccc(NC(=O)c2cccc(F)c2)cc1OC` gave an inhibition of 9.7%. Work on `O=Cc1ccc(/C=C2/SC(=S)N(c3cccc(Cl)c3)C2=O)cc1` yielded an inhibition of 4.5%. For `O=C(/C=C/c1ccc([N+](=O)[O-])cc1)N1CCc2ccccc2C1`, the inhibition was -1.1%. In the case of `CCC(=O)Nc1sc(C(=O)N2CCCCC2)c(C)c1C#N`, the inhibition is reported as 7.4%. Molecule `O=C1/C(=C/c2ccc(Br)cc2)SC(=S)N1CCc1ccccc1` has an inhibition of 3.2%. `CC(=O)NC1=NC(=O)/C(=C\c2ccc(-c3cc([N+](=O)[O-])ccc3C)o2)S1` was tested, and the inhibition was -13.7%. For `CCOc1cc(/C=N/NC(=O)CC2C(=O)NN=C2C)ccc1O` (stereo not given), the inhibition was -5.5%. Work on `Cc1cc(C)c2oc(-c3ccc(NC(=O)c4cc5ccccc5o4)cc3O)nc2c1` yielded an inhibition of -0.1%. Work on `CCCCOc1ccc(C(=O)NCc2ccco2)cc1` yielded an inhibition of 6%. `COc1ccc(C(=O)Nc2nc3ccc(C)cc3s2)cc1Br` was tested, and the inhibition was 4.5%. For `O=C1NN(c2ccccc2)C(=O)/C1=C/c1ccc(-c2cccc(C(=O)O)c2)o1`, the inhibition was 18.1%. For `Cc1ccc(-c2cc(C(=O)NCc3ccccc3)c3ccccc3n2)o1`, the inhibition was 53.4% (active). For `Cc1ccc2ccc3cccc(S(=O)(=O)O)c3c2n1`, the inhibition was 2.1%. In the case of `Cc1c(C#N)c2nc3ccccc3n2c(=O)/c1=C\c1c(O)n(-c2ccc(Br)cc2)[nH]c1=O`, the inhibition is reported as 103% (active). With `Cc1[nH]n(-c2ccccc2)c(=O)c1C(c1ccc(C(F)(F)F)cc1)c1c(C)[nH]n(-c2ccccc2)c1=O` the inhibition was 104% (active).
